Among the test systems are DU-145 prostate; K-562 leukemia; MALME-3M melanoma; MDA-MB-231 breast; RXF 393 renal; SF-268 CNS; SF-295 CNS; SF-539 CNS; UACC-257 melanoma; M14 melanoma.
Experiment in all cases: NCI-60 one-dose screen, 48 h (100 = growth as untreated, 0 = no growth, -100 = all killed)
Details in all cases: 10 µM unless noted

About 83,000 compounds went through this panel and 20% of them were active in at least one assay; those are over-represented in the sample as a whole.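 Negative percent growth values reflect cell death: -40 means 40% of the cells present at the start died, and -100 means all died.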 A number with no mark means an inactive call. The source made the active and inactive calls. The calls were made as follows: active = growth percent below 10; inactive = the rest.

Take `Oc1c(Cl)cc(Cl)cc1/C=N/Nc1nnc(N/N=C/c2cc(Cl)cc(Cl)c2O)c2ccccc12`: the growth in the assay on DU-145 prostate was 21.8%; in the assay with K-562 leukemia it was 9.41% (active); in the assay with MALME-3M melanoma, 10.4%; in the assay with MDA-MB-231 breast, 21.3%; in the assay with RXF 393 renal, -16.3% (active); with SF-268 CNS it was 6.61% (active). Further, the growth is -1.51% (active) with SF-295 CNS, -17.7% (active) in the assay on SF-539 CNS, 38.5% with UACC-257 melanoma and 5.83% (active) in the assay on M14 melanoma.

In the case of `Nc1nc2c([nH]1)c1[nH]c3ccccc3c1c1[nH]c3ccccc3c21`, the growth was 50.2% in the assay on DU-145 prostate; -41.6% (active) with K-562 leukemia; -72.4% (active) in the assay on MALME-3M melanoma; -38.7% (active) in the assay on MDA-MB-231 breast; -7.44% (active) in the assay on RXF 393 renal; 71.9% in the assay with SF-268 CNS. Moreover, the growth in the assay on SF-295 CNS was 42.8%; in the assay on SF-539 CNS, 55.6%; in the assay with UACC-257 melanoma, 103%; in the assay with M14 melanoma, -68.9% (active).

For the compound `Nc1c(C(=O)Nc2ccccc2Cl)sc2nc3c(cc12)C(O)CCC3` (stereo not given), the growth is 14.4% in the assay on DU-145 prostate; 10.9% with K-562 leukemia; 76.2% in the assay on MALME-3M melanoma; 58.2% with MDA-MB-231 breast; 19.6% with RXF 393 renal; 65.6% in the assay with SF-268 CNS. For the same compound, the growth with SF-295 CNS is 22.8%; with SF-539 CNS, 3.94% (active); in the assay with UACC-257 melanoma, 56.8%; in the assay on M14 melanoma, 19.9%.

Consider `O=C(OCc1ccc2c(Cl)cc(Cl)c(O)c2n1)n1cncn1`, for which the growth in the assay on DU-145 prostate is 38.7%; in the assay with K-562 leukemia it was 18.2%; with MALME-3M melanoma, 33%; in the assay with MDA-MB-231 breast, 59.6%; in the assay with RXF 393 renal, 45.9%; in the assay on SF-268 CNS, 24.1%. For the same compound, the growth with SF-295 CNS was 20%; with SF-539 CNS, 15.7%; in the assay on UACC-257 melanoma, 41.2%; in the assay on M14 melanoma, 20.4%.

Consider `N#Cc1c(-c2ccccc2)cc(-c2ccccc2)n(CCCCCC(=O)Nc2ccccc2N)c1=O`, for which the growth is 72.6% with DU-145 prostate; 46.3% in the assay with K-562 leukemia; 76.8% with MALME-3M melanoma; 64.1% with MDA-MB-231 breast; 39% in the assay with RXF 393 renal; 64.3% in the assay with SF-268 CNS. For the same compound, the growth with SF-295 CNS is 95.9%; in the assay on SF-539 CNS, 72.9%; in the assay on UACC-257 melanoma, 78.6%; with M14 melanoma it was 80.1%.

With `c1ccc(C2=NN[C@H](c3cn(-c4ccccc4)nc3-c3ccccc3)C2)cc1`, the growth with DU-145 prostate is 56.1%; in the assay on K-562 leukemia it was 85.2%; in the assay on MALME-3M melanoma, 53.4%; in the assay on MDA-MB-231 breast it was 14%; in the assay with RXF 393 renal, 32.1%; in the assay with SF-268 CNS it was 52%. For the same compound, the growth was -23.8% (active) in the assay with SF-295 CNS, 38.5% in the assay with SF-539 CNS, 65.2% in the assay on UACC-257 melanoma and 45.6% in the assay with M14 melanoma.

As for `CC1(C)CCC(S(=O)(=O)c2ccc3c(c2)/C(=N\O)c2cc(S(=O)(=O)N4CCC(O)(c5cccc(C(F)(F)F)c5)CC4)ccc2-3)CC1`, the growth is -83.8% (active) with DU-145 prostate; -70.2% (active) in the assay on K-562 leukemia; -79% (active) with MALME-3M melanoma; -68.7% (active) in the assay with MDA-MB-231 breast; -85.4% (active) in the assay on RXF 393 renal; -71.2% (active) in the assay with SF-268 CNS. Also, the growth in the assay on SF-295 CNS was -64.8% (active); with SF-539 CNS, -82.1% (active); in the assay with UACC-257 melanoma it was -69.9% (active); with M14 melanoma it was -74.8% (active).

For the compound `C/C(=N\NC(=O)c1ccccc1O)c1cccc(/C(C)=N/NC(=O)c2ccccc2O)n1`, the growth in the assay on DU-145 prostate is 55.8%; in the assay with K-562 leukemia, 57.2%; in the assay with MALME-3M melanoma, 20.9%; with MDA-MB-231 breast, 52.7%; with RXF 393 renal it was 93.7%; in the assay with SF-268 CNS it was 31.8%. In addition, the growth in the assay with SF-295 CNS was 7.95% (active); with SF-539 CNS it was -24.4% (active); with UACC-257 melanoma it was 87.6%; in the assay with M14 melanoma, 48.6%.

`NC(=O)c1c(NC(=O)c2ccccc2)sc2c1CCC(=O)C2`: the growth with DU-145 prostate was 35%; in the assay with K-562 leukemia, 5.24% (active); with MALME-3M melanoma, 7.31% (active); with MDA-MB-231 breast it was 0.799% (active); with RXF 393 renal, 18.7%; with SF-268 CNS, 17.7%. Moreover, the growth with SF-295 CNS is 33.4%; in the assay on SF-539 CNS, 16.1%; with UACC-257 melanoma, 4.86% (active); with M14 melanoma, 20.9%.

Take `COc1ccc(NC(=O)c2sc3nc(C)c(C(=O)/C=C/c4cccc(OC)c4)cc3c2N)cc1`: the growth was 21.9% with DU-145 prostate; 12.7% with K-562 leukemia; 94.1% in the assay with MALME-3M melanoma; 53.2% in the assay on MDA-MB-231 breast; -11.4% (active) in the assay with RXF 393 renal; 34.4% in the assay with SF-268 CNS. Further, the growth in the assay on SF-295 CNS was 26.9%; in the assay with SF-539 CNS, 71.2%; in the assay with UACC-257 melanoma, 87.9%; in the assay on M14 melanoma it was 70.3%.

For the compound `Cc1c(-c2nc3ccc(F)cc3c(=O)[nH]2)c2ccccc2n1C`, the growth is 53.6% in the assay on DU-145 prostate; 15% in the assay with K-562 leukemia; 48.4% with MALME-3M melanoma; 57.8% with MDA-MB-231 breast; 14.3% with RXF 393 renal; 54.1% with SF-268 CNS. Also, the growth was 15.1% in the assay with SF-295 CNS, 23.8% in the assay with SF-539 CNS, 55% with UACC-257 melanoma and 18.2% in the assay on M14 melanoma.

`CN[C@]12CC3(C=CC(=O)C=C3)O[C@@]1(Cc1ccc(OC)cc1)N(C)C(=O)N2`: the growth is 85.2% in the assay with DU-145 prostate; 7.19% (active) in the assay on K-562 leukemia; 11.2% with MALME-3M melanoma; 76.9% with MDA-MB-231 breast; 43.7% with RXF 393 renal; 66.4% in the assay with SF-268 CNS. The growth in the assay on SF-295 CNS was 103%; in the assay on SF-539 CNS, 12.2%; in the assay with UACC-257 melanoma it was 41%; in the assay on M14 melanoma, 9.52% (active).

On to `COc1cc(OC)c2sc(-c3ccc(-n4cncc4-c4ccc(OC)c(OC)c4)cc3)nc2c1`, for which the growth in the assay with DU-145 prostate is -4.76% (active); in the assay on K-562 leukemia, 65.5%; with MALME-3M melanoma, 73.1%; in the assay on MDA-MB-231 breast, 68%; in the assay with RXF 393 renal, 12.1%; with SF-268 CNS, 60.5%. In addition, the growth was 48.8% in the assay on SF-295 CNS, 66.5% in the assay on SF-539 CNS, 71.5% in the assay with UACC-257 melanoma and 67.6% in the assay with M14 melanoma.
